# Activity calls are given as the source filed them.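 The calls were made as follows: active = fitted half-maximal concentration AC50 at or below ten times the highest valid tested dose, with signal falling as DNA is displaced (actives reach about 34 µM in these data); inconclusive = flat fit at moderate signal loss, or poor fit quality; inactive = the rest, including signal rising instead of falling.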
# Assay: acridine orange-DNA binding displacement – biochemical, fluorescence polarization, cherry-picked samples, set 2, artefact control for KSHV LANA DNA-binding inhibitor project, dose response (AID 504727)
row,Structure (SMILES),AC50
1,COC(=O)C1=COC(C)C2CN3CCc4c([nH]c5ccccc45)C3CC12 (configuration not stated),inactive
2,CN1CCN(CCCNC(=O)c2cc3c(-c4ccc(Cl)cc4)nn(C)c3s2)CC1,inactive
3,COc1ccc(-c2csc(NC(=O)CSc3nc(C)nc4sc(C(=O)O)c(C)c34)n2)cc1,inactive
4,O=c1[nH]c(=S)[nH]c2c1C(c1ccc(Br)cc1)c1c([nH]c(=S)[nH]c1=O)O2,inactive
5,Cc1ccc(NC(=O)CN2C(=O)N/C(=C/c3cccn3-c3ccc(C(=O)O)cc3)C2=O)cc1,inactive
6,CN(C)c1ccc(/C=C/C(=O)c2ccc(O)cc2)cc1[N+](=O)[O-],inactive
7,O=C(CN1C(=O)/C(=C/c2ccco2)SC1=S)Nc1ccc(O)c(C(=O)O)c1,inactive
8,CCc1sc(C(=O)NNC(=O)CNC(=O)c2ccccc2F)cc1C,inactive
9,COc1ccc(CCNC(=O)CCCNC(=O)Cn2cnc3sc(C)c(C)c3c2=O)cc1OC,inactive
10,CC(C)Cc1nc(SCC(=O)Nc2nnc(CC(C)C)s2)n[nH]1,inactive
11,CC1=C(O)C(=O)C(C2=C(O)C(=O)C(C)=C(O)C2=O)=C(O)C1=O,inactive
12,C=CCOC(=O)C1=C[C@H](c2csc3ccccc23)C[C@H](OCc2ccc(CO)cc2)O1,inactive
13,CCOCCCn1c(SCC(=O)NC(C)(C)C)nc2ccccc2c1=O,inactive
14,COc1cc2c(cc1OC)CN(C(=O)c1ccc(S(=O)(=O)N3CCCC3)cc1)CC2,inactive
15,O=C(O)c1cc(N2C(=O)C=CC2=O)cc(N2C(=O)C=CC2=O)c1,inactive
16,CNC(=S)Nc1cccc(C(=O)OC)c1,inactive
17,COC(=O)c1ccccc1NC(=O)CCS(=O)(=O)c1ccc(Br)cc1,inactive
18,CCN(C(=O)c1cccc(S(=O)(=O)N2CCc3ccccc32)c1)C1CCS(=O)(=O)C1 (configuration not stated),inactive
19,COc1ccc(-c2n[nH]c(=S)n2-c2ccc(C)cc2)cc1,inactive
20,COc1cc(SC)ccc1C(=O)OCC(=O)N1CCN(C(C)=O)CC1,inactive
21,O=C(Nc1ccc(Br)cn1)c1cccc2ccccc12,inactive
22,COCCN(C(=O)CN1CCCc2ccccc21)c1c(N)n(Cc2ccccc2)c(=O)[nH]c1=O,inactive
23,O=C(COc1ccccc1Cc1ccccc1)NCCCN1CCOCC1,33.9 µM (active)
24,O=C(CN(Cc1ccccc1F)C(=O)c1csnn1)NCc1ccc2c(c1)OCO2,inactive

row,Structure (SMILES),AC50
1,COc1ccc(S(=O)(=O)N2CCC(C(=O)N3CCCCC3)CC2)cc1,inactive
2,O=C(CN1CCN(C(=O)CNC(=O)c2ccc3c(c2)OCO3)CC1)Nc1ccc(F)cc1,inactive
3,Cc1cc(NC(=O)CCC(=O)N(CCC(C)C)C(C(=O)NC2CCCC2)c2cccnc2)no1 (configuration not stated),inactive
4,Oc1[nH]c2ccccc2c1N=Nc1ccccc1F,inactive
5,N#CC1=C(N)Oc2ccc3ccc(O)cc3c2C1c1ccsc1 (configuration not stated),inactive
6,NC(=S)N/N=C/c1cn(CCC(=O)O)nc1-c1cccc(Br)c1,inactive
7,O=C1c2ccccc2C(Nc2ccc3c(c2)OCCO3)N1Cc1ccc2c(c1)OCO2 (configuration not stated),inactive
8,O=C1CCCC(O)=C1N=Nc1ccc(C(=O)O)cc1,inactive
9,NC(=S)N/N=C/c1ccc(-c2ccc([N+](=O)[O-])cc2)o1,inactive
10,CCN(C(=O)COC(=O)CCCOc1ccc(Cl)cc1C)c1c(N)n(Cc2ccccc2)c(=O)[nH]c1=O,inactive
11,Cc1ccc(S(=O)(=O)Nc2ccc(Br)cc2C(NCC(=O)O)c2ccccc2)cc1 (configuration not stated),inactive
12,C/C(=N\Nc1nc2c(s1)CCCC2)c1ccc(Cl)cc1,inactive
13,CCn1c(=O)c(C(=O)NCCN2CCCCC2)c(O)c2ccccc21,inactive
14,CC(Sc1ncccn1)C(=O)NNC(=O)c1cccc(Cl)c1 (configuration not stated),inactive
15,O=C(N/N=C\c1ccc([N+](=O)[O-])o1)c1cncc(Br)c1,inactive
16,COC(=O)C1=C(N)OC2=C(C(=O)CCC2)C1c1cccs1 (configuration not stated),inactive
17,C=CCn1c(C)cc(-c2csc(NC(=O)CCc3nc4ccccc4c(=O)[nH]3)n2)c1C,inactive
18,COc1ccc(N=C2SC(CC(=O)Nc3ccccc3)C(=O)N2Cc2ccco2)cc1 (configuration not stated),inactive
19,CCc1noc(C)c1C(=O)NCCc1c[nH]c2ccccc12,inactive
20,COc1ccc(C(=O)c2ccsc2N)cc1,inactive
21,NNc1nc2sc3c(c2c(=O)n1C1CCCCC1)CCN(Cc1ccccc1)C3,inactive
22,CC(C)N(Cc1ccccc1)C(=O)Cn1c(=O)cnc2ccccc21,inactive
23,CC(=O)OCCCn1c(C)[n+](C)c2cc(Cl)c(Cl)cc21,inactive

# From PubChem BioAssay AID504727 (Broad Institute, 2011)
